KDM5B inhibitor: inhibitors of human KDM5B histone demethylase. Q9UGL1. KDM5B demethylase, FDH-coupled NADH fluorescence (FDH is formaldehyde dehydrogenase). Potency, µM (top dose mostly 57.7 µM), actives largely listed as inhibitors. 220,000 compounds, 2.6% hits. AID 1347165; active = well fitted inhibition curve with a large enough effect; also: 0% is about no effect; nearly all actives have a fitted effect of over 70% in size
Target sequence (Q9UGL1 whole entry, looked up): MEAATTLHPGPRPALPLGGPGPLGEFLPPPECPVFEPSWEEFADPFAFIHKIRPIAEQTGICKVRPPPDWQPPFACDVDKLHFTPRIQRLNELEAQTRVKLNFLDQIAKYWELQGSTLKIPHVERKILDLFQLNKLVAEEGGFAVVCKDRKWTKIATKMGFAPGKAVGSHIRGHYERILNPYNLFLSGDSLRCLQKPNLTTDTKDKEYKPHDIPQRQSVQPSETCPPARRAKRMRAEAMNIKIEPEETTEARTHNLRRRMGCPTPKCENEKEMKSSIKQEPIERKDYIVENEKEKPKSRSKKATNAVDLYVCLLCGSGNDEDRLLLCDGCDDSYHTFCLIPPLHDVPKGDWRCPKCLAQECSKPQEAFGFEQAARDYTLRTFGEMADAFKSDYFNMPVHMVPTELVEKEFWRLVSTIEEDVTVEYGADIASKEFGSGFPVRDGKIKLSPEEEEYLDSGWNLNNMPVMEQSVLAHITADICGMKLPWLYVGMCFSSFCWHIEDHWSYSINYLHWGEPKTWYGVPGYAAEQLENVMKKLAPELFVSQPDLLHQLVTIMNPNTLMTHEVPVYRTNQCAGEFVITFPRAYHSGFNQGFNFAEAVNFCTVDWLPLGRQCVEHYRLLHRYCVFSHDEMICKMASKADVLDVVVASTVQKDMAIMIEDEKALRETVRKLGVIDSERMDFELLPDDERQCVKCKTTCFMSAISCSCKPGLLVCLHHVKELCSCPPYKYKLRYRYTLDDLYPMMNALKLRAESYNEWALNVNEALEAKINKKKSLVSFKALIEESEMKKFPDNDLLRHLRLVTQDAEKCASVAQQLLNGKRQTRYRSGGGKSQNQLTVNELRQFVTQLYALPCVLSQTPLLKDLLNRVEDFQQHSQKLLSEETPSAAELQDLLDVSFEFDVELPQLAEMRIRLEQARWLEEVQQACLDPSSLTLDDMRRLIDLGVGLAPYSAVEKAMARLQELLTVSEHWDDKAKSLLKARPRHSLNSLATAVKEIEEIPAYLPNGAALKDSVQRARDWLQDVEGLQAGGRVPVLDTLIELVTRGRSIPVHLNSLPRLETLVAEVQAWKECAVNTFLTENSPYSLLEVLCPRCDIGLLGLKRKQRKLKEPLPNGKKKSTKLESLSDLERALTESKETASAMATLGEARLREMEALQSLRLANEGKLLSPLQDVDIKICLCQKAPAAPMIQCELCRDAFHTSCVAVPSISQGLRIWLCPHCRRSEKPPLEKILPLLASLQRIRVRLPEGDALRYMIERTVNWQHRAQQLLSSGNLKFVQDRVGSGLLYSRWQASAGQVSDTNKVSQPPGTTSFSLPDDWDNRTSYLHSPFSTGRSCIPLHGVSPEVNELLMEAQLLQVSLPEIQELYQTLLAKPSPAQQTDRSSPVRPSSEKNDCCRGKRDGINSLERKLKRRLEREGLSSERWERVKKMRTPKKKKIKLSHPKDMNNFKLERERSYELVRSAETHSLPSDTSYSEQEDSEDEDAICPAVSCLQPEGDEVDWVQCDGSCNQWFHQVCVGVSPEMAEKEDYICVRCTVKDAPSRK
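Here, H3K4me3 peptide (12.5 µM in substrate mix) is demethylated by KDM5BΔAP, 200 nM final, after 10 min compound exposure. Formaldehyde product is coupled through FDH (0.25 U/mL in mix) to NADH fluorescence; 30-min ΔRFU feeds dose-response curves.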
Active calls of the source: *; i = inactive; ! = not confirmed by another sample. The full list was thinned out, with hits kept by preference. Potency is read from the fitted curve at half-maximal effect.

SMILES | KDM5B inhibitor
Cc1noc(C)c1CC(=O)N1CCCC2(C1)Nc1cccnc1NC2=NC1CCCC1 (stereo not given) | 25µM*
O=C(Nc1ccc(NC(=O)C2CCN(c3nc4ccccc4o3)CC2)cc1)C1CC1 | i
Cc1cccc(C(=O)NCc2nnc(SCC(=O)NC3CCCCC3)n2-c2ccccc2)c1 | i
COc1cnc(CSc2nc(C)cc(C)n2)cc1OCC(=O)N1CCc2ccccc21 | i
CCN(Cc1noc(CC(C)C)n1)C(=O)c1cnc(-c2ccccn2)[nH]c1=O | 7.9µM*
CCC(=O)N1N=C(c2cc(Cl)ccc2Cl)CC1c1ccc2nccnc2c1 (stereo not given) | i
CC1(COc2cccnc2)COc2ccc(C(=O)NCc3cnccn3)cc2N1 (stereo not given) | i
O=C(NC1CCN(c2cc(-c3cccs3)[nH]n2)CC1)c1ccc(Cl)cc1 | i
CCCC(=O)N1N=C(c2ccc(OC)cc2)CC1c1ccc2nccnc2c1 (stereo not given) | i
CCn1cc(C#N)c(=O)n(Cc2nc(-c3ccc(F)cc3)no2)c1=O | i
CN1CCC([C@@H]2CN(C(=O)c3ccccc3Cl)C[C@H]2C(N)=O)CC1 | i
CN(C)c1ccc(CN2CCc3nc(C4CC4)nc(-c4ccc(O)cc4)c3CC2)cc1 | i
CC1(CNc2ccccc2)COc2ccc(C(=O)N3CC(O)C3)cc2N1 (stereo not given) | i
Cc1cc(C)cc(OCc2cc(=O)n3cc(C)sc3n2)c1 | i
O=C(NCc1nc2ccccc2[nH]1)c1cc(-c2cccs2)nc2ccccc12 | i
Cc1nn2c(c1-c1ccccc1-c1ccccc1)N(Cc1ccc(C(=O)O)s1)CCC2 | i
Cc1cccc(C(=O)NCc2nnc3cc(-c4nc(C5CC5)no4)ccn23)c1 | i
O=C(Nc1ccc(S(=O)(=O)N2CCCCCC2)cc1)c1csnn1 | i
CCc1nn2c(=O)cc(CNc3cccc(C(=O)NCC(F)(F)F)c3)nc2s1 | i
CN(CCc1noc(COc2ccc(F)cc2F)n1)C(=O)c1ccccc1C(F)(F)F | i
COc1cc(-c2onc(C)c2C(=O)NCCc2ccc(F)cc2)cc(OC)c1OC | 28µM*
O=C(CSc1ccc2ccccc2n1)NC1CCS(=O)(=O)C1 (stereo not given) | i
COCC(=O)Nc1ccc(-c2c(CC(C)C)nn(-c3ccccc3)c2OC(C)=O)cc1 | i
CC(Sc1nnc(-c2ccco2)n1-c1ccccc1)C(=O)Nc1ccc(Cl)cn1 (stereo not given) | i
COc1cncc(N2CC3(COCC(=O)N(Cc4cccc(OC(F)(F)F)c4)C3)C2)c1 | 28µM*
SMILES | KDM5B inhibitor
COc1ccc(NC(=O)CSc2nc3ccccc3n2CC(=O)N2CCCC(C)C2)cc1 (stereo not given) | i
Cc1ccc(C(=O)N2CCN(CCc3ccccc3)CC2)cc1C | i
O=C(CCn1ccc2cc(S(=O)(=O)N3CCCCC3)ccc21)NCC1CCCO1 (stereo not given) | i
CC1=C[C@@H](CNC(=O)C(C)(C)C)[C@H](C(C)C)C[C@H]1CC(=O)N1CCN(c2ccccn2)CC1 | 20µM*
Clc1cccc(Nc2cnc3ccc(N4CCOCC4)nn23)c1 | 32µM*
COc1ccccc1C(=O)N1CCCN(c2cc(-c3ccc(Cl)cc3)[nH]n2)CC1 | i
O=C(O)Cn1ccc2cc(OCCc3cccc(-c4cncnc4)c3)cnc21 | 28µM*
c1cnc2nc(-c3ccsc3)[nH]c2c1 | 32µM*!
O=C(c1cc(C2CC2)nc2c1c(C1CCCN1)nn2-c1ccccc1)N1CCC(F)CC1 (stereo not given) | i
c1ccc(N2CCN(C3CCCN(Cc4cn[nH]c4C4CCCCC4)C3)CC2)cc1 (stereo not given) | i
O=C(NC1CC2CC1C1CCCC21)c1nc(Cl)ccc1Cl (stereo not given) | i
O=C(Nc1cccc(F)c1)c1cnc2c(c1)N(C(=O)CCc1ccccc1)CCC2 | i
O=C(Nc1c(C(=O)c2ccc3c(c2)OCCO3)oc2ccccc12)c1ccc(F)cc1 | i
O=C(Nc1cccc(-c2cccc(F)c2)c1)C1CCN(CC2CCOC2)CC1 (stereo not given) | i
c1cncc(-c2ccnc(NCC(c3cccnc3)N3CCCCC3)n2)c1 (stereo not given) | 32µM*
O=C(COC(=O)c1cccc(F)c1)c1ccc([N+](=O)[O-])cc1 | i
O=C(N[C@H]1CO[C@H]2[C@@H]1OC[C@H]2OCc1ccccc1)c1ccccc1 | i
CCCCCC(C)NC(=O)C1CC2CCC1C2 (stereo not given) | i
CCc1noc(-c2cn(C3CCN(C(=O)c4cc(C)ccc4C)CC3)nn2)n1 | i
COc1ccccc1-c1nc(C(=O)NC2CC2)n2ccccc12 | i
COC(=O)c1cccc(NC(=S)N[C@H]2CO[C@H]3[C@@H]2OC[C@H]3OC(=O)Nc2cccc3ccccc23)c1 | i
O=C(Cc1noc2ccccc12)N[C@H](C1CCNCC1)C1CC(O)C1 (stereo not given in full) | i
Cc1csc(NC(=O)c2nc3c(o2)CCN(Cc2ccccc2F)CC3)n1 | i
O=C(NCCc1noc(C2CCCO2)n1)c1cnc(-c2cccnc2)nc1 (stereo not given) | i
CCOc1ccccc1/C=N/O | i
SMILES | KDM5B inhibitor
CC(C)(Oc1nn(Cc2cccc(Cl)c2)c2ccccc12)C(=O)NCCc1cnc[nH]1 | i
O=C(NCc1c[nH]c2ncccc12)c1cccc(Cl)c1 | i
Cn1ccc(NC(=O)CCc2ncc(-c3ccccc3)o2)n1 | i
CC1=NS(=O)(=O)N(Cc2ccccc2)C=C1C(=O)OCc1noc(-c2cccc(F)c2)n1 | i
Cn1c(CNC(=O)CC2CCN(S(C)(=O)=O)C2)nc2ccccc21 (stereo not given) | i
COCC1(CNC(=O)c2nc3ccccc3[nH]2)C[C@@H](O)[C@@H](O)C1 (stereo not given in full) | 35µM*
COc1ccc(-c2ccc(-c3nc(CC(C)C)no3)cn2)c2cccnc12 | 28µM*
Cc1ccc(S(=O)(=O)Oc2ccccc2C2C3=C(CCCC3=O)OC3=C2C(=O)CCC3)cc1 | i
Cn1nnnc1C1CCCN(C(=O)CC2CCCC2)C1 (stereo not given) | i
O=C(OCC(=O)c1c[nH]c2ccccc12)c1ccc2ccccc2n1 | i
O=C1CN(Cc2ccc(F)c3cccnc23)CCN1 | i
CC(C)c1cc(C(N)=O)c(NC(=O)Cc2c(F)cccc2Cl)s1 | i
CCc1ccc(C(=O)c2ccccc2C(=O)O)cc1 | i
Cc1ccc(-c2ccc3nnc(CNC(=O)COc4cccc(C)c4)n3n2)cc1 | 10µM*
C=CCNC(=O)c1ccc(COc2ccc(Cl)cc2)cc1 | i
O=C1CSc2ccc(C(=O)OCCOc3ccccc3)cc2N1 | i

Screening results: PubChem, National Center for Advancing Translational Sciences (NCATS)
